The sample as a whole holds a higher share of hits than the screen did.
CD40 NFkB inh – CD40 pathway inhibition in BL2 cells. BL2 NF-kB luciferase reporter, CD40L-induced, 4 h. inhibition, % at 10 µM. 83,000 compounds, 0.94% hits. AID 1053188;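 active = mean inhibition of at least 50% with a set share of replicates also reaching that level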;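 note: 0% = neutral control wells and 100% = IKK inhibitor VII at 50 µM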
* marks the source's active call; other numbers are inactive results; [ ] = remark or other dose.

SMILES | CD40 NFkB inh
O=C(N/N=C/c1ccc([N+](=O)[O-])o1)C1CCCC1 | -2.3
O=C(C1COc2ccccc2O1)N1CCN(c2nc3ccc([N+](=O)[O-])cc3s2)CC1 (stereo not drawn) | 3.5
CN(CC(=O)Nc1ccccc1Cl)C(=O)COC(=O)c1ccc(S(=O)(=O)C(F)F)cc1 | 7.2
C[C@H](NC(=O)C[C@H]1C[C@@H]2c3cc(NC(=O)NC4CCCC4)ccc3O[C@@H]2[C@@H](CO)O1)c1ccccc1 | -0.2
C[C@@H]1CN([C@@H](C)CO)C(=O)c2ccccc2-c2ccccc2CO[C@H]1CN(C)CC1CC1 | -10.1[25 µM]
Cc1noc(C)c1S(=O)(=O)N(C)C[C@@H]1OCc2ccccc2-c2c(n(C)c3ccccc23)C(=O)N([C@@H](C)CO)C[C@H]1C | 46.3[25 µM]
COc1ccc2c3c(n(C)c2c1)[C@@H](CO)N(C(C)=O)CC31CCN(Cc2ccccc2OC)CC1 | 16.0[25 µM]
Cc1cc(C(=O)NCCC(c2ccccc2)c2ccccc2)c(C)o1 | 80.0*
C[C@H](CO)N1C[C@H](C)[C@H](CN(C)S(=O)(=O)c2ccc([N+](=O)[O-])cc2)OCc2ccccc2-c2c(n(C)c3ccccc23)C1=O | 63.0*[25 µM]
COc1ccc(CN(CCC(c2ccc(F)cc2)C2CCOC(C)(C)C2)C(=O)c2ccco2)cc1 (stereo not drawn) | 37.3*
C[C@H](CO)N1C[C@H](C)[C@@H](CN(C)Cc2ccc(C(=O)O)cc2)Oc2ccc(NS(=O)(=O)c3cccs3)cc2C1=O | -0.1[25 µM]
c1ccc2nc(-c3nc4ccccc4[nH]3)ccc2c1 | 77.9*
O=C(c1ccccc1)N1CC[C@@H]2[C@H]1c1cc(C#Cc3cccnc3)ccc1N[C@@H]2CO | -11.7
CN(C)c1ccc2c(c1)[C@@H]1C[C@@H](CC(=O)NCCc3ccccc3)O[C@@H](CO)[C@@H]1O2 | -10.9[25 µM]
CO[C@H]1CN(C)C(=O)c2ccc(NS(C)(=O)=O)cc2OC[C@H](C)N(C(=O)C2CCCC2)C[C@H]1C | -15.1
O=C(Nc1nc2c(s1)CCCC2)c1cccnc1 | -67.0
CNC(=O)C1OC(n2cnc3c(NCc4cccc(I)c4)ncnc32)C(O)C1O (stereo not drawn) | -5.3[25 µM]
COc1cccc(S(=O)(=O)N(C)C[C@H]2OCc3ccccc3-c3c(n(C)c4ccccc34)C(=O)N([C@H](C)CO)C[C@@H]2C)c1 | 57.1*[25 µM]
C[C@H](CO)N1C[C@H](C)[C@@H](CN(C)Cc2cccc(C(F)(F)F)c2)OCc2ccccc2-c2ccccc2C1=O | -10.6[25 µM]
N#Cc1cccc(-c2ccc3c(c2)[C@H]2[C@H](CCN2C(=O)c2ccncc2)[C@H](CO)N3)c1 | -56.9[25 µM]
Cn1c(SSc2ccc(-c3cccnc3)n2C)ccc1-c1cccnc1 | 48.3*
CC(C)(C)n1ncc2c(=O)n(CC(=O)NCc3ccc(F)cc3)cnc21 | 6.8
CC(=O)N(C)C[C@H]1Oc2c(cccc2N(C)C)C(=O)N(C)C[C@H]1C | -0.9
O=C(c1cc(-c2ccc(O)cc2)on1)N1CCCCCC1 | -44.5
CN(C)c1ccc(NC(=O)c2ccc3c(c2)nnn3C)cc1 | -57.8
SMILES | CD40 NFkB inh
O=C(c1ccccn1)N1C[C@@H]2[C@H](c3ccccc31)[C@@H](CO)N2C(=O)Cc1ccccc1 | 2.7[25 µM]
COc1ccc(-c2ccc([C@@H]3[C@H](C#N)N(C(=O)NC4CCCC4)[C@H]3CO)cc2)cc1 | 4.1
O=C(CN1CCOCC1)NCC[C@H]1CC[C@H](NC(=O)Nc2ccccc2)[C@H](CO)O1 | 1.9
N#C[C@H]1[C@H](c2ccccc2-c2ccccc2F)[C@@H](CO)N1C(=O)C1CC1 | -2.1[25 µM]
COc1ccc(OCc2cccc(C(=O)NN)c2)cc1 | 24.5*
CO[C@H](CN(C)C(=O)C1CC1)[C@H](C)CN(C(=O)Nc1ccc(C(F)(F)F)cc1)[C@H](C)CO | 2.8
CC(C)NC(=O)N1[C@H](C#N)[C@@H](c2ccc(C#CC3CCCC3)cc2)[C@H]1CO | -2.1
O=C(Nc1cc(F)ccc1F)N1C[C@@H]2[C@H](c3ccccc31)[C@@H](CO)N2CC1CCCC1 | 2.3[25 µM]
C[C@@H]1CN(C)C(=O)c2cccnc2O[C@H]1CN(C)S(C)(=O)=O | 35.3*
CCCCCCCC[n+]1cccc2c3ccccc3ccc21 | 93.2*
COc1ccc(OCc2cccc(C(=O)Nc3cc(C)on3)c2)cc1 | 3.5
Cc1cc(NC(=O)c2cc(-c3ccccc3)on2)no1 | -48.8
O=C(c1ccc(Nc2nccc(-c3cc4ccccc4s3)n2)cc1)N1CCC(N2CCCC2)CC1 | 68.3*[25 µM]
O=C(NCCCN1CCOCC1)c1cc(-c2ccccc2)nc2ccccc12 | 0.5
C[C@@H]1C[C@H]2[C@@H]3C[C@H](F)C4=CC(=O)C=C[C@]4(C)[C@@]3(F)[C@@H](O)C[C@]2(C)[C@@]1(O)C(=O)COC(=O)C(C)(C)C | 33.0
CO[C@@H](CN(C)S(=O)(=O)c1ccc(Cl)cc1)[C@@H](C)CN(Cc1ccccc1Cl)[C@H](C)CO | 2.3
CCOC(=O)N(C)C[C@@H]1OCc2ccccc2-c2ccccc2C(=O)N([C@@H](C)CO)C[C@H]1C | 3.5
C[C@@H]1CN([C@@H](C)CO)C(=O)c2cc(NC(=O)Nc3ccccc3)ccc2O[C@@H](C)CCCCO[C@@H]1CN(C)C(=O)Nc1ccccc1 | 0.1[25 µM]
C[C@H]1CN([C@@H](C)CO)C(=O)c2cc(C#CCc3ccccc3)cnc2O[C@H]1CN(C)C(=O)C1CCOCC1 | 0.4[25 µM]
CN1C[C@H]2[C@@H](c3ccccc31)[C@H](CO)N2Cc1ccccc1F | -1.3[25 µM]
CCCN1C[C@H](C)[C@@H](OC)CN(C)C(=O)c2cc(NS(=O)(=O)c3ccccc3)ccc2OC[C@H]1C | -0.3[25 µM]
CN1c2ccc(C#Cc3cccnc3)cc2[C@@H]2[C@@H](CCN2S(=O)(=O)c2ccccc2F)[C@H]1CO | -8.3
C[C@@H]1CN([C@H](C)CO)C(=O)c2c(c3ccccc3n2C)-c2ccccc2CO[C@H]1CN(C)C(=O)[C@H]1CCCN1C | -28.8[25 µM]
O=C1CCCCn2nncc2COC[C@H](Cc2ccccc2)N1 | -4.2[25 µM]
O=[N+]([O-])c1ccc(Sc2ccncn2)c([N+](=O)[O-])c1 | 102.7*
SMILES | CD40 NFkB inh
O=C(c1cccc(F)c1)N1C[C@H]2[C@@H](c3ccccc31)[C@@H](CO)N2C(=O)c1cccc(F)c1 | -3.3
CS(=O)(=O)N1[C@@H]2CN(CC(F)(F)F)C[C@H]1C2c1ccccc1 (stereo partly drawn) | -2.1
O=[N+]([O-])c1ccc(S(=O)Cc2ccccc2)c([N+](=O)[O-])c1 (stereo not drawn) | 106.4*
Cn1cnc([N+](=O)[O-])c1Sc1ccncn1 | 4.7
O=C(CCN1CCC(c2ccccc2)C1)c1ccccc1 (stereo not drawn) | 4.9
CC(=O)N1CCN(c2ccc(OCC3COC(Cn4ccnc4)(c4ccc(Cl)cc4Cl)O3)cc2)CC1 (stereo not drawn) | -9.2[25 µM]
O=C(Nc1ccc(F)cc1)N1C[C@H]2[C@@H](c3ccccc31)[C@H](CO)N2Cc1ccccc1 | -3.1
COc1ccc(NC(=O)N2CC(=O)N3[C@H](C2)[C@@H](c2ccc(Br)cc2)[C@@H]3CO)cc1 | -5.1[25 µM]
CCOCCCNC(=O)/C(C#N)=C/c1ccc(Cl)c([N+](=O)[O-])c1 | 73.2*
C[C@@H]1CN([C@@H](C)CO)C(=O)c2ccccc2-c2ccccc2CO[C@@H]1CN(C)C(=O)c1ccccc1 | -14.2

High-throughput results deposited in PubChem BioAssay by Broad Institute.
